“And” between values parts separate entries of the source, which are not always exact repeats. Equal entries are not always repeated.
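Further: mean inhibition measured on the AMPK complex of alpha2, beta1 and gamma1 subunits.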

5'-AMP-activated protein kinase catalytic subunit alpha-2 (Homo sapiens), sequence (P54646 whole entry, looked up): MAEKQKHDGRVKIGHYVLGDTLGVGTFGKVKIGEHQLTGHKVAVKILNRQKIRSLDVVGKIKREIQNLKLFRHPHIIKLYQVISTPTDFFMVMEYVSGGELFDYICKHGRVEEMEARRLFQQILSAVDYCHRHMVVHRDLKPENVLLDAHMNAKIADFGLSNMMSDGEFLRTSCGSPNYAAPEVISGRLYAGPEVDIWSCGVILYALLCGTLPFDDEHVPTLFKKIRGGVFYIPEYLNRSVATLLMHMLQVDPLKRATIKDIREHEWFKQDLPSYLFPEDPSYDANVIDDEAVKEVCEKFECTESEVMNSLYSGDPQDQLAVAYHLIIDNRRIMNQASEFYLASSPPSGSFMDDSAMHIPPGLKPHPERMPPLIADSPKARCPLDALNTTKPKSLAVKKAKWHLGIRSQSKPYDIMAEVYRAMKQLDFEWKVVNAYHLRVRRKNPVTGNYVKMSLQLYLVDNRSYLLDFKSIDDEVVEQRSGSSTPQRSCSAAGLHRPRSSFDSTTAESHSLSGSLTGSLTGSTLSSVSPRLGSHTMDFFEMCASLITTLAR

The test has as its target 5'-AMP-activated protein kinase catalytic subunit alpha-2 (Homo sapiens) (UniProt P54646). To be noted: at 0.1 µM.
Consider `c1cnn2ncc(-c3ccnc(NCCCN4CCOCC4)n3)c2c1`, for which the inhibition amounted to 3.24%.

On to `FC(F)(F)CNc1nccc(-c2cnn3ncccc23)n1`, for which the inhibition came to 0.68%.

As for `CCS(=O)(=O)c1ccc(OC)c(Nc2ncc(-c3cccc(F)c3)o2)c1`, the inhibition is 7.22%.

As for `COc1ccc(Nc2ncc(-c3ccccc3)o2)cc1OC`, the inhibition was -0.43%.

For the compound `Cc1nnc(-c2cccc(-c3ccc(C(=O)NCC4CC4)cc3)c2)o1`, the inhibition is 0.86%.

With `COc1cc(N2CCN(C(C)C)CC2)ccc1Nc1nc(Nc2cccc3ncccc23)c2cc[nH]c2n1`, the inhibition came out at 0.57%.

With `Cn1c(-c2nonc2N)nc2cnccc21`, the inhibition came to 0.94%.

With `CC1=C(C(=O)Nc2ccc3[nH]nc(C)c3c2)C(c2ccc(C(F)(F)F)cc2)CC(=O)N1` (stereo unspecified), the inhibition was -0.12%.

Turning to `CN1CCC(n2cnc(-c3ccc(F)cc3)c2-c2ccnc(NCCO)n2)CC1`, the inhibition amounted to 1.25%.

For the compound `COc1cc(Nc2ncc(-c3ccccc3)o2)cc(OC)c1`, the inhibition turned out to be 2.86%.

Consider `CC1=C(C(=O)Nc2ccc3[nH]ncc3c2)C(c2ccc(F)cc2)N=C(c2ccc(C(F)(F)F)nc2)N1` (stereo unspecified), for which the inhibition was found to be 0.84%.

As to `Cc1ccc(-c2cc3c(NC(=O)C4CC4)ncnc3o2)cc1`, the inhibition is 2.34%.

For the compound `O=C1Nc2ccccc2/C1=C1\CCc2cc(O)ccc21`, the inhibition was 5.22%.

Consider `CN(C)CCNC(=O)Nc1ccc(N(C)c2ccnc(Nc3ccc(CS(C)(=O)=O)cc3)n2)cc1`, for which the inhibition worked out at 2.24%.

Turning to `CS(=O)(=O)CCNCc1ccoc1-c1ccc2ncnc(Nc3ccc(OCc4ccccc4)cc3)c2c1`, the inhibition amounted to 0.46%.

Turning to `CS(=O)(=O)Nc1ccc(-c2ccc3c(NC(=O)C4CC4)n[nH]c3c2)cc1`, the inhibition was found to be 10.3%.

For `O=C(Nc1n[nH]c2nnc(-c3cccnc3)cc12)C1CC1`, the inhibition came to 0.65%.

`CC1(C)CC(n2cnc(-c3ccc(F)cc3)c2-c2ccnc(N)n2)CC(C)(C)N1`: the inhibition stood at 3.69%.

For `CNC(=O)c1ncccc1Nc1nc(Nc2cc3c(cc2OC)CCCN3C(=O)CN(C)C)nc2[nH]ccc12`, the inhibition came to 3.31%.

Consider `COc1cccc(-n2ncc3c(N/N=C/c4ccc(C(=O)NCCN(C)C)cc4)ncnc32)c1`, for which the inhibition was 2.3%.

`Cc1c2ccc(N(C)c3ccnc(Nc4cccc(S(N)(=O)=O)c4)n3)cc2nn1C`: the inhibition is 3.67%.

As to `OCCCNc1nccc(-c2c(-c3ccc(F)cc3)nn3cc(C(F)(F)F)ccc23)n1`, the inhibition was -0.71%.

For the compound `COc1cccc(Nc2nccc(-c3cnn4ncccc34)n2)c1`, the inhibition was -3.44%.

For `O=C(O[C@H]1CN[C@H](C#Cc2cc3ncnc(Nc4ccc(OCc5cccc(F)c5)c(Cl)c4)c3s2)C1)N1CCOCC1`, the inhibition came to 4.18%.

As for `NS(=O)(=O)c1ccc(N/N=C2\C(=O)Nc3ccc(C(=O)NCc4ccncc4)cc32)cc1`, the inhibition came to 5.3%.

Turning to `CS(=O)(=O)CCNCc1ccc(-c2ccc3ncnc(Nc4ccc(OCc5ccccc5)cc4)c3c2)o1`, the inhibition worked out at 2.07%.

Turning to `CCOc1ccc2c(-c3ccnc(Nc4cc(OC)cc(C(F)(F)F)c4)n3)cnn2n1`, the inhibition is 1.34%.

On to `Nc1nonc1-c1nc2cnccc2n1C1CC1`, for which the inhibition is 1.84% and 3.94%.

As to `CCN1CCC(C(=O)Nc2n[nH]c3nnc(-c4cccc(F)c4F)cc23)CC1`, the inhibition was 1.01%.

Regarding `CS(=O)(=O)CCNCc1ccc(-c2ccc3ncnc(Nc4ccc(OCc5cccc(C(F)(F)F)c5)cc4)c3c2)o1`, the inhibition is 6.24%.

Consider `Nc1nccc(-c2c(-c3ccc(F)cc3)ncn2C2CCNCC2)n1`, for which the inhibition is -1.29% and 1.97%.

The record behind these values is ChEMBL document CHEMBL1961873, “Compounds: GSK PKIS; Assays: Nanosyn kinase panel” (2012).
